Bioassay records from PubChem BioAssay.
Pf Dd2 inh: blocks growth of Plasmodium falciparum Dd2 parasites. P. falciparum Dd2 growth, SYBR Green, 72 h; active compounds read low. activity change, % at 10 µM. 2.3% of 94,000 active; in the data active = activity change below about -80%
C diff HTS: blocks growth of Clostridium difficile | Clostridium difficile clinical isolate growth, OD600, 24 h; active compounds read low | AID 1259249 | 0.25% of 86,000 active | growth activity, negative = inhibition, % at 16 µg/mL (by protocol);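 active = mean growth activity at or below -80% and every replicate also at or below -80%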;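 also: 0% = DMSO wells and -100% = levofloxacin 16 µg/mL wells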
Numbers without * were called inactive; ? = inconclusive; nt = not tested or not shown; ! = repeats disagree. Rows were chosen to be rich in hits. Some 2.3% of all compounds tested hit in one or more screens of this group.

SMILES	Pf Dd2 inh	C diff HTS
CO[C@@H]1CN(C)C(=O)c2ccc(NC(=O)Nc3ccccc3F)cc2OC[C@@H](C)N(Cc2ccccc2F)C[C@H]1C	-90*	nt
C[C@@H]1CN([C@@H](C)CO)S(=O)(=O)c2ccc(C#CC3CCCC3)cc2O[C@@H]1CN(C)Cc1cncnc1	-17	0
Cc1cccc(S(=O)(=O)N(C)C[C@@H]2OCc3ccccc3-c3c(n(C)c4ccccc34)C(=O)N([C@@H](C)CO)C[C@H]2C)c1	-82*	nt
C[C@@H]1CN([C@@H](C)CO)C(=O)c2cc(NC(=O)c3ccncc3)ccc2O[C@@H](C)CCCCO[C@@H]1CN(C)Cc1ccc(C(F)(F)F)cc1	-14	2
COc1ccc2c3c(n(C)c2c1)[C@H](CO)N(C(=O)C1CCCC1)CC31CCN(C(=O)Nc2cccc(F)c2)CC1	-56	5
C[C@@H]1CN([C@H](C)CO)C(=O)Cc2cc(NC(=O)Cn3cnnn3)ccc2O[C@H]1CN(C)S(=O)(=O)c1cn(C)cn1	42	1
CC(C)(O)C#Cc1cccc(-c2nc(C(=O)N[C@@H]3CCN(Cc4ccccc4)C3)cc3c2[C@@H](CCO)N(S(=O)C(C)(C)C)C3)c1 (stereo partly drawn)	-72	3
COc1ccc(NC(=O)N2CCCCN3[C@@H](CO)[C@H](c4ccc(C#Cc5ccccn5)cc4)[C@@H]3C2)cc1	-85*	7
COc1ccc(S(=O)(=O)N2CC[C@@H]3[C@@H](CO)Nc4ccc(-c5ccc(C#N)cc5)cc4[C@@H]32)cc1	-81*	6
C[C@H]1CCCCO[C@@H](CN(C)C(=O)c2ccncc2)[C@@H](C)CN([C@@H](C)CO)C(=O)c2cc(NS(=O)(=O)c3cn(C)cn3)ccc2O1	-2	7
COc1ccc(NC(=O)N(C)C[C@H]2OCCCC[C@@H](C)Oc3ccc(NC(=O)Nc4cccc5ccccc45)cc3C(=O)N([C@H](C)CO)C[C@@H]2C)cc1	-78	6
COc1ccc(NC(=O)Nc2ccc3c(c2)CC(=O)N([C@H](C)CO)C[C@@H](C)[C@H](CN(C)C(=O)Nc2ccc(F)cc2)O3)cc1	10	0
CC(=O)N1[C@@H]2c3ccc(C4=CCCC4)c(=O)n3C[C@H]1[C@H](CO)[C@H]2C(=O)NC1CCC1	13	2
COc1ccc2c3c([nH]c2c1)[C@@H](CO)N(S(=O)(=O)c1ccccc1)CC31CCN(C)CC1	-17	4
C[C@@H]1CCCCO[C@@H](CN(C)C(=O)Cc2ccccc2)[C@H](C)CN([C@@H](C)CO)C(=O)c2cc(NC(=O)c3ccncc3)ccc2O1	-13	3
O=C(NCc1ccccc1)[C@H]1[C@H](CO)[C@H]2Cn3c(cccc3=O)[C@@H]1N2C(=O)CC1CC1	7	-1
CCCNC(=O)N1CC2(CCN(Cc3cccc(OC)c3)CC2)c2c(n(C)c3cc(OC)ccc23)[C@H]1CO	-72	1
COc1ccc2c3c([nH]c2c1)[C@@H](CO)N(Cc1ccccc1F)CC31CCN(C(=O)C2CC2)CC1	-85*	2
C[C@H]1CCCCO[C@@H](CN(C)C(=O)Nc2ccc(C(F)(F)F)cc2)[C@@H](C)CN([C@@H](C)CO)C(=O)c2cc(NC(=O)Nc3cccc4ccccc34)ccc2O1	-1	-18
C[C@@H]1CN([C@H](C)CO)C(=O)c2cc(NC(=O)CCCCCC(=O)Nc3ccccc3N)ccc2O[C@@H]1CN(C)Cc1ccc(Cl)c(Cl)c1	-47	nt
C[C@H]1CCCCO[C@@H](CN(C)S(=O)(=O)c2ccccc2)[C@@H](C)CN([C@@H](C)CO)C(=O)c2cc(NS(C)(=O)=O)ccc2O1	-29	-3
CCS(=O)(=O)N1CC2(CN(Cc3ccccc3F)[C@@H](CO)c3[nH]c4cc(OC)ccc4c32)C1	-87*	-1
C[C@@H]1CN([C@H](C)CO)C(=O)c2cccc(NS(=O)(=O)c3ccc(F)cc3)c2O[C@@H]1CN(C)Cc1ccc(C(=O)Nc2ccccc2N)cc1	-86*	9
CC(=O)N(CC(C)C)C[C@H]1[C@@H](c2ccc(C3=CCCC3)cc2)[C@@H](CO)N1C(C)=O	-15	-4
COCC#Cc1cnc2c(c1)C(=O)N([C@H](C)CO)C[C@H](C)[C@@H](CN(C)Cc1ccc(F)cc1)O2	6	-10
SMILES	Pf Dd2 inh	C diff HTS
C[C@H](CO)N1C[C@H](C)[C@H](CN(C)Cc2ccc(Cl)c(Cl)c2)OCCCC[C@H](C)Oc2ccc(NC(=O)c3ccccc3)cc2C1=O	9	26
COc1ccc(NC(=O)N(C)C[C@H]2Oc3c(NC(=O)CCCCCC(=O)Nc4ccccc4N)cccc3C(=O)N([C@H](C)CO)C[C@@H]2C)cc1	-28	2
Cc1ccc(S(=O)(=O)N(C)C[C@@H]2OCCCC[C@@H](C)Oc3ccc(NC(=O)C4CCCCC4)cc3C(=O)N([C@H](C)CO)C[C@@H]2C)cc1	-89*	0
O=S(=O)(c1ccccc1)N1C[C@@H]2N[C@H](C1)C2c1ccc(/C=C/c2ccccc2)cc1 (stereo partly drawn)	-37	-96*!
C[C@@H]1CCCCO[C@H](CN(C)Cc2ccc(C(=O)Nc3ccccc3N)cc2)[C@@H](C)CN([C@H](C)CO)C(=O)c2cc(NS(=O)(=O)c3ccccc3)ccc2O1	-89*	-1
C[C@@H]1CCCCO[C@H](CN(C)C(=O)Nc2cccc3ccccc23)[C@@H](C)CN([C@H](C)CO)C(=O)c2cc(NC(=O)Nc3ccc(F)cc3)ccc2O1	-34	-3
O=C(C[C@H]1C[C@@H]2c3cc(NC(=O)c4cccnc4)ccc3O[C@@H]2[C@@H](CO)O1)NC1CCCC1	-1	-7
Cc1ccc(-c2ccc3c(c2)O[C@@H](CN(C)Cc2cccnc2)[C@H](C)CN([C@@H](C)CO)S3(=O)=O)cc1	-81*	-14
Cc1noc(C)c1S(=O)(=O)N(C)C[C@H]1OCCCC[C@H](C)Oc2ccc(NC(=O)Nc3ccccc3)cc2C(=O)N([C@@H](C)CO)C[C@@H]1C	?	5
C[C@@H]1CN([C@H](C)CO)C(=O)c2cc(NS(C)(=O)=O)ccc2O[C@@H](C)CCCCO[C@H]1CN(C)Cc1ccc(Cl)c(Cl)c1	-52	2
COc1ccc2c3c([nH]c2c1)[C@H](CO)N(Cc1ccccc1)CC31CCN(C(=O)Nc2cccc(F)c2)CC1	-68	26
Cc1ccc(S(=O)(=O)Nc2cccc3c2O[C@@H](CN(C)Cc2ccc(-c4ccccc4)cc2)[C@@H](C)CN([C@H](C)CO)C3=O)cc1	-8	24
C[C@H](O)C#Cc1cnc2c(c1)C(=O)N([C@H](C)CO)C[C@H](C)[C@@H](CN(C)CC1CCCC1)O2	1	0
O=C(C[C@H]1CC[C@@H]2[C@H](COC[C@H](O)CN2C(=O)Nc2ccc(C(F)(F)F)cc2)O1)NC1Cc2ccccc2C1	-14	-100*!
CO[C@@H]1CN(C)C(=O)c2cc(NC(=O)Nc3cccc(F)c3)ccc2OC[C@H](C)NC[C@@H]1C	4	nt
C[C@@H]1CN([C@@H](C)CO)C(=O)c2cccc(NC(=O)CCCCCC(=O)Nc3ccccc3N)c2O[C@H]1CN(C)Cc1ccc(Cl)c(Cl)c1	-87*	-2
C[C@@H]1CCCCO[C@@H](CN(C)S(=O)(=O)c2ccc(Cl)cc2)[C@@H](C)CN([C@@H](C)CO)C(=O)c2cc(NC(=O)C3CCCCC3)ccc2O1	-81*	1
O=S(=O)(c1ccc(-c2ccccc2)cc1)N1C[C@@H]2N[C@H](C1)C2c1ccc(-c2cncnc2)cc1 (stereo partly drawn)	2	5
COc1cccc(-c2cnc3c(c2)C(=O)N([C@@H](C)CO)C[C@H](C)[C@H](CN(C)C(=O)CN(C)C)O3)c1	-24	-1
